In the supplement of paper PMC12350171:
Counter-ions that a name gives are not always drawn. Unmarked numbers belong to inactive results.

Columns and labels:
Conditions in all cases: 20 µM
[1] = tested on: Salmonella enterica typhimurium; assay: growth AUC normalised to DMSO control (fraction of control); higher = less growth inhibition, active = hit call of the paper
How it was run: (§1)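 Hemin and NAD were added to the medium for Haemophilus parainfluenzae. All pathogens, after two anaerobic passages, were inoculated at a starting OD578 of 0.01 into pre-reduced mGAM plates with 20 μM compound and 1% DMSO under breathable seals, and OD578 was read hourly for 24 h in three biological replicates. AUC of each growth curve was obtained with the trapezoidal rule up to the exponential-to-stationary transition and normalised to DMSO controls from the same plate.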

Shigella flexneri = assay: as above
How it was run: as §1

Vibrio cholerae = assay: as above
How it was run: as §1

[2] = tested on: Yersinia pseudotuberculosis; assay: as above
How it was run: as §1

P. vulgatus RND KO = assay: growth AUC normalised to DMSO control (median) (fraction of control); higher = less growth inhibition, active = hit call of the paper
How it was run: (§2)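 Strains were passaged twice overnight without oxygen, then grown in mGAM in 96-well plates with each approved-drug library compound at 20 μM and 1% DMSO, starting at OD578 0.01. OD578 was read hourly for 24 h inside an anaerobic incubator. Curves were truncated at entry into stationary phase, and the trapezoidal-rule area under the curve was normalised to same-plate vehicle wells. The value is the median across three biological replicates.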

P. vulgatus WT = assay: as above
How it was run: as §2

[3] = tested on: S. enterica typhimurium WT; assay: as above
How it was run: as §2

[4] = tested on: S. enterica typhimurium tolC KO; assay: as above
How it was run: as §2
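For growth AUC normalised to DMSO control (median) in this document: active when median AUC fell below 0.1.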

| Structure (SMILES) | growth AUC normalised to DMSO control [1] | growth AUC normalised to DMSO control (Shigella flexneri) | growth AUC normalised to DMSO control (Vibrio cholerae) | growth AUC normalised to DMSO control [2] | growth AUC normalised to DMSO control (P. vulgatus RND KO) | growth AUC normalised to DMSO control (P. vulgatus WT) | growth AUC normalised to DMSO control [3] | growth AUC normalised to DMSO control [4] |
| --- | --- | --- | --- | --- | --- | --- | --- | --- |
| Cc1cc(C)nc(NS(=O)(=O)c2ccc(N)cc2)n1 [Sulfamethazine sodium salt] | 0.985 | 0.986 | 0.982 | 1.01 | 0.996 | 0.988 | 0.992 | 1.01 |
| COc1ccc(-c2cc(=S)ss2)cc1 [Anethole-trithione] | 1.02 | 1.05 | 0.91 | 1.19 | 1.02 | 1.04 | 0.985 | 0.91 |
| CS(=O)(=O)c1ccc(C2=C(c3ccccc3)C(=O)OC2)cc1 [Rofecoxib] | 1.01 | 0.99 | 1.02 | 0.995 | 1 | 1.03 | 1 | 0.98 |
| CC(COc1ccccc1)N(CCCl)Cc1ccccc1 (stereo not given) [Phenoxybenzamine hydrochloride] | 1.01 | 1.01 | 1.01 | 1.03 | 1.02 | 1.03 | 1 | 0.99 |
| O=C(COc1ccc(Cl)cc1)N1CCN(Cc2ccc3c(c2)OCO3)CC1 [Fipexide hydrochloride] | 0.987 | 0.971 | 0.875 | 0.992 | 1 | 0.966 | 0.995 | 0.942 |
| CN(C)CCCO[C@@H]1[C@H]2OC(C)(C)O[C@H]2O[C@@H]1[C@H](O)CO [Amiprilose hydrochloride] | 0.904 | 1 | 0.986 | 0.997 | 0.969 | 0.966 | 1.01 | 1 |
| COc1ccc(C(=O)NCc2ccc(OCCN(C)C)cc2)cc1OC [Itopride] | 0.996 | 1.05 | 1.07 | 1.03 | 1.02 | 1.06 | 1.02 | 1 |
| CC(C)NCC(O)COc1ccc(CCOCC2CC2)cc1 (stereo not given) [Betaxolol hydrochloride] | 0.998 | 0.988 | 1 | 1 | 1.01 | 1.01 | 1.01 | 1 |
| C=CC1=C(C(=O)O)N2C(=O)[C@@H](NC(=O)/C(=N\O)c3csc(N)n3)[C@H]2SC1 [Cefdinir] | 0.00595 (active) | 0.00663 (active) | 0.0728 (active) | 0.023 (active) | 0.0139 (active) | 0.0141 (active) | 0.0086 (active) | 0.00501 (active) |
| Nc1nc(F)nc2c1ncn2[C@@H]1O[C@H](CO)[C@@H](O)[C@@H]1O [Fludarabine] | 0.963 | 0.933 | 0.997 | 0.988 | 0.994 | 0.999 | 0.994 | 0.991 |
| CC(C[N+](C)(C)C)OC(N)=O (stereo not given) [Bethanechol chloride] | 1 | 1.01 | 1.02 | 0.986 | 0.982 | 0.997 | 1 | 0.993 |
| O=C1C(CC[S+]([O-])c2ccccc2)C(=O)N(c2ccccc2)N1c1ccccc1 (stereo not given) [Sulfinpyrazone] | 0.996 | 1 | 1 | 0.971 | 1 | 1.01 | 0.998 | 0.985 |
| CC(N)(Cc1ccc(O)c(O)c1)C(=O)O (stereo not given) [(L) Methyldopa] | 1.01 | 1.01 | 1.01 | 0.973 | 1.03 | 1.05 | 1.01 | 1.01 |
| CN1CCN(C2=Nc3ccccc3Oc3ccc(Cl)cc32)CC1 [Loxapine succinate] | 1 | 0.992 | 0.907 | 1.01 | 0.612 | 0.478 | 1.01 | 0.96 |
| CNCCCC1c2ccccc2C=Cc2ccccc21 [Protriptyline hydrochloride] | 0.973 | 1 | 0.997 | 1 | 0.913 | 0.882 | 0.996 | 0.951 |
| OCc1cc(C(O)CNCCCCCCOCCCCc2ccccc2)ccc1O (stereo not given) [Salmeterol] | 0.997 | 0.995 | 1 | 0.959 | 0.977 | 0.962 | 0.995 | 0.946 |
| Fc1ccc([C@@H]2CCNC[C@H]2COc2ccc3c(c2)OCO3)cc1 [Paroxetine hydrochloride] | 0.995 | 1 | 0.94 | 0.991 | 0.997 | 1.02 | 0.998 | 0.982 |
| CC[C@H](C)C(=O)O[C@H]1CCC=C2C=C[C@H](C)[C@H](CC[C@@H]3C[C@@H](O)CC(=O)O3)[C@H]21 [Mevastatin] | 1 | 1.01 | 1.02 | 0.974 | 0.952 | 0.989 | 1.01 | 0.922 |
| CC(=O)Nc1c(I)c(C(=O)N[C@H]2C(O)O[C@H](CO)[C@@H](O)[C@@H]2O)c(I)c(N(C)C(C)=O)c1I (stereo not given in full) [Metrizamide] | 1.01 | 0.985 | 0.988 | 1.01 | 1 | 1.01 | 1.02 | 1.01 |
| CC1(C)S[C@@H]2[C@H](NC(=O)[C@H](NC(=O)N3CCNC3=O)c3ccccc3)C(=O)N2[C@H]1C(=O)O [Azlocillin sodium salt] | 0.766 (active) | 0.0935 (active) | 0.78 (active) | 0.281 (active) | 0.0105 (active) | 0.0107 (active) | 0.887 | 0.00584 (active) |
| CC(=O)c1ccc(S(=O)(=O)NC(=O)NC2CCCCC2)cc1 [Acetohexamide] | 1 | 0.998 | 0.984 | 0.989 | 0.949 | 1 | 0.996 | 0.994 |
| Cn1nnc2c(C(N)=O)ncn2c1=O [Temozolomide] | 0.981 | 0.963 | 0.992 | 0.996 | 0.989 | 0.988 | 0.967 | 1.01 |
| Cc1ccccc1C(OCCN(C)C)c1ccccc1 (stereo not given) [Orphenadrine hydrochloride] | 1 | 1.02 | 1.02 | 0.992 | 1.01 | 0.992 | 0.983 | 0.958 |
| COC(=O)Nc1nc2cc(Sc3ccccc3)ccc2[nH]1 [Fenbendazole] | 0.996 | 1.01 | 0.995 | 1.01 | 1.01 | 1.01 | 1.01 | 0.987 |
| NCCCC(O)(P(=O)(O)O)P(=O)(O)O [Alendronate sodium] | 1.03 | 1.05 | 1.1 | 1.02 | 1.05 | 1.06 | 1 | 0.99 |
| CCN(CC)CCCC(C)Nc1ccnc2cc(Cl)ccc12 (stereo not given) [Chloroquine diphosphate] | 0.997 | 0.982 | 1.01 | 1.01 | 1.02 | 1.02 | 1 | 1 |
| CN1CCC[C@@H]1CCO[C@](C)(c1ccccc1)c1ccc(Cl)cc1 [Clemastine fumarate] | 0.999 | 0.969 | 0.926 | 1.02 | 0.944 | 0.947 | 0.998 | 0.925 |
| COC(=O)Nc1nc2cc(C(=O)c3cccs3)ccc2[nH]1 [Nocodazole] | 1.01 | 1.02 | 0.979 | 1 | 1.01 | 1.02 | 1.01 | 0.975 |
| CNNCc1ccc(C(=O)NC(C)C)cc1 [Procarbazine hydrochloride] | 1 | 1.02 | 1 | 0.992 | 1.06 | 1.05 | 1.01 | 1 |
| CC(=O)Nc1ccc(O)cc1 [Acetaminophen] | 0.992 | 0.99 | 0.997 | 0.996 | 1.02 | 1.01 | 1 | 0.998 |
